Screening results (PubChem BioAssay)
BJeLR viab HTS = BJeLR cell viability loss, primary screen, luminescence, CellTiterGlo ATP; viability loss activity score, % (concentration not given with the values); AID 2275, 2010; 30,000 compounds, 0.64% hits; BJeLR fibroblasts viability, 48 h; HRASV12, hTERT and SV40 LT/ST transformed; in the data active = viability loss activity score above about 50%;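 also: higher score means fewer live cells and less ATP luminescence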
A1 inhib = inducers of caspase activity in MEF A1-2A-BIM cells, primary screen, A1 inhibitor project, cell-based, CaspaseGlo luminescence | caspase activation, % (no concentration beside the values) | caspase-Glo luminescence, 3 h; percent of clofoctol signal, DMSO as zero | 21,000 compounds, 0.51% hits;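 active = most replicate scores above 10, or exactly half above 10 with mean activity above 10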;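 also: effector caspase 3 and 7 activity cleaving a DEVD luciferin substrate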
* marks the source's active call; other numbers are inactive results; ? = inconclusive; . = not tested or not shown. This is a sample that favours compounds with a hit; in the whole collection about 0.9% have one here.

SMILES	BJeLR viab HTS	A1 inhib
N#CC(C(=O)c1cccc(C(F)(F)F)c1)=C1SCCCCS1	-8.6	0.2
COc1ccc(S(=O)(=O)Nc2cccc3c2O[C@H](CN(C)S(=O)(=O)c2c(C)noc2C)[C@H](C)CN([C@@H](C)CO)C3=O)cc1	4.7	.
C/C=C(\C)C(=O)OC1C(OC(=O)/C=C(/C)CC(=O)O)C2(CO)C(O)CC3(C)C(=CCC4C5(C)CCC(OC6OC(C(=O)O)C(O)C(OC7OC(C)C(O)C(OC8OC(CO)C(O)C(O)C8O)C7O)C6O)C(C)(C)C5CCC43C)C2CC1(C)C (stereo not drawn)	66.8*	-3.2
C[C@@H]1CN([C@@H](C)CO)C(=O)c2cccc(NC(=O)c3nc4ccccc4s3)c2O[C@H]1CN(C)S(=O)(=O)c1ccc(F)cc1	-6.1	.
CCC(NC(=O)c1cc(OC)c(OC)c(OC)c1)C12CC3CC(CC(C3)C1)C2 (stereo not drawn)	-2.9	-0.1
COC(=O)c1ccccc1NC(=O)c1ccc2c(c1)OCO2	-1.6	-0.3
Cc1ccc(C)n1-c1ccc(-n2cccc2)cc1	3.8	.
Cn1c2ccccc2c2c3c(c4c5ccccc5n(CCC#N)c4c21)CNC3=O	21.0	28.0*
O=C(CSc1nc2ccccc2o1)OCc1ccccc1	1.8	0.2
CC(C)(C)n1nc(-c2ccc(Cl)cc2)c2c(N)ncnc21	6.8	12.9*
Cn1c2ccccc2c2cnn(CC(=O)O)c(=O)c21	-1.7	0.4
CC(C)=CCc1c(O)cc(O)c2c1O[C@H](c1ccccc1)CC2=O	1.8	22.6*
CSC(SC)=C(C#N)C(=O)c1cccc(C(F)(F)F)c1	?	47.7*
Cc1noc(C)c1NC(=O)N(C)C[C@@H]1Oc2ccc(NS(=O)(=O)c3ccc(F)cc3)cc2C(=O)N([C@@H](C)CO)C[C@H]1C	-0.1	-0.1
COC(=O)Nc1nc2ccc(-c3n[nH]c(=O)c4ccccc34)cc2[nH]1	16.7	0.2
CCCNC(=O)c1cc2c(s1)CS(=O)(=O)C2	0.1	0.7
O=C1C(c2c(O)[nH]c3ccccc23)=Nc2ccccc21	5.9	-2.3
Cc1ccc2nc(-c3ccncc3)cc(-c3ccccc3)c2c1	1.2	?
C[C@@H]1CN([C@H](C)CO)C(=O)c2cc(NS(C)(=O)=O)ccc2O[C@H]1CN(C)Cc1ccncc1	4.3	0.2
COC(=O)c1[nH]c2c(c1C)C(=O)CC(c1ccccc1)C2 (stereo not drawn)	60.2*	.
On1onc2c3cc(-c4ccccc4)nc3ccc21	60.7*	-2.3
CN1CCc2nc(SCc3cccc(C(F)(F)F)c3)c(C#N)cc2C1	-0.3	.
C[C@H](CO)N1C[C@H](C)[C@H](CN(C)Cc2ccc(C(F)(F)F)cc2)Oc2ccc(NC(=O)c3ccncc3)cc2C1=O	-3.0	-0.3
C[C@@H]1CN([C@H](C)CO)C(=O)c2cccc(NC(=O)c3ccc(-c4nccs4)cc3)c2O[C@@H]1CN(C)C(=O)Nc1ccccc1	-1.4	.
O=C(O[C@H]1[C@H](Oc2ccccc2COC(=O)C2(O)C=CCCC2=O)O[C@H](CO)[C@@H](O)[C@@H]1O)c1ccccc1 (stereo partly drawn)	57.7*	0.1
SMILES	BJeLR viab HTS	A1 inhib
O=C(C1CC(=O)N(c2ccccc2)C1)N(Cc1ccccc1)Cc1ccccc1 (stereo not drawn)	0.5	0.1
C[C@@H]1CN([C@H](C)CO)C(=O)c2cc(NC(=O)CCN3CCOCC3)ccc2O[C@@H]1CN(C)Cc1ccc(C(=O)Nc2ccccc2N)cc1	1.3	.
C[C@H](CO)N1C[C@H](C)[C@H](CN(C)Cc2ccc(Oc3ccccc3)cc2)Oc2c(NS(=O)(=O)c3cccs3)cccc2C1=O	-3.8	.
CC1(C)CC(=O)c2c(SCCOC(=O)c3ccccc3Cl)sc(C#N)c2C1	-0.8	-1.0
Cc1noc(C)c1S(=O)(=O)Nc1ccc2c(c1)C(=O)N([C@@H](C)CO)C[C@H](C)[C@H](CN(C)Cc1ccc3c(c1)OCO3)O2	1.0	0.7
CC1(C)CC(=O)C=C(Sc2nc3ccccc3o2)C1	76.1*	2.2
C[C@@H]1O[C@@H](O[C@H]2CC[C@@]3(C)C(CC[C@]4(C)C3CC=C3C5CC(C)(C)CC[C@]5(C(=O)O[C@@H]5O[C@H](CO)[C@@H](O)[C@H](O)[C@H]5O)CC[C@]34C(=O)O)C2(C)C)[C@H](O)[C@H](O)[C@H]1O (stereo partly drawn)	0.5	0.1
C[C@H]1O[C@@H](O[C@H]2[C@@H](O)C[C@H](O[C@H]3[C@@H](O)C[C@H](O[C@H]4CC[C@@]5(C)[C@H](CC[C@@H]6[C@@H]5C[C@@H](O)[C@]5(C)[C@@H](C7=CC(=O)OC7)CC[C@]65O)C4)O[C@@H]3C)O[C@@H]2C)C[C@H](O)[C@@H]1O	98.8*	0.3
CCCCc1ccc2nc(NC(=O)OC)[nH]c2c1	66.5*	-2.5
COc1ccc(CC2CCC3(CC2)NC(=O)c2ccccc2O3)cc1 (stereo not drawn)	11.6	.
COc1cccc(NC(=O)Cn2c(=O)c3cccn3c3ccccc32)c1	-0.5	-0.3
CC(=O)O[C@H]1[C@H](Oc2ccccc2COC(=O)C2(O)C=CCCC2=O)O[C@H](CO)[C@@H](O)[C@@H]1O (stereo partly drawn)	-17.1	-0.3
C[C@H]1CN([C@@H](C)CO)C(=O)c2cc(NS(=O)(=O)c3ccc(F)cc3)ccc2O[C@H]1CN(C)C(=O)Nc1ccc2c(c1)OCO2	0.1	1.3
CC(C)c1c(O)ccc2c1CCC1C(C)(C)CCC[C@]21C (stereo partly drawn)	5.3	43.1*
CCCOc1cccc(C(=O)Nc2ccc(C(=O)OC)cc2)c1	2.7	-1.1
CS(=O)c1sc(C(=O)OCc2ccccc2)c2c1C(=O)CC(C)(C)C2 (stereo not drawn)	116.4*	4.1
COc1cccc(NC(=O)Cn2ncc3c4ccccc4n(Cc4ccccc4)c3c2=O)c1	2.7	16.5*
CC(C)c1ccc2c(c1)CCC1[C@](C)(C(=O)O)CCC[C@]21C (stereo partly drawn)	1.7	0.2
CN1C(=O)[C@@]2(Cc3ccccc3)SSS[C@]1(CO)C(=O)N2C	87.1*	31.1*
Cc1cc(C)cc(NC(=O)Cn2c(=O)c3cccn3c3ccccc32)c1	16.9	55.7*
COc1ccc(NC(=O)N(C)C[C@H]2Oc3ccc(NC(=O)Nc4ccc(F)cc4)cc3C(=O)N([C@H](C)CO)C[C@@H]2C)cc1	2.3	0.6
C[C@@H]1O[C@@H](O[C@H]2[C@H](O[C@H]3[C@H](O)[C@@H](C(=O)O)O[C@@H](O[C@H]4CC[C@@]5(C)C(CC[C@]6(C)C5CC[C@]57OC[C@@]8(CCC(C)(C)CC85)[C@H](O)C[C@]76C)C4(C)C)[C@@H]3O[C@@H]3O[C@H](CO)[C@@H](O[C@@H]4OC[C@@H](O)[C@H](O)[C@H]4O)[C@H](O)[C@H]3O)O[C@H](CO)[C@H](O)[C@@H]2O)[C@H](O)[C@H](O)[C@H]1O (stereo partly drawn)	5.9	-1.1
COc1ccc(CN(C)C[C@H]2Oc3c(NS(=O)(=O)c4ccc(OC)cc4)cccc3C(=O)N([C@@H](C)CO)C[C@H]2C)cc1	-9.6	.
CN(C)c1ncnc2c1ncn2C1OC(CO)C(N)C1O (stereo not drawn)	19.6	0.8
Cc1ccc(S(=O)(=O)Nc2ccc3c(c2)C(=O)N([C@@H](C)CO)C[C@@H](C)[C@@H](CN(C)S(C)(=O)=O)O3)cc1	-0.1	0.2
SMILES	BJeLR viab HTS	A1 inhib
O=C1Nc2ccccc2/C1=C/C(=O)c1ccc(Cl)cc1	64.7*	65.2*
C[C@@H]1CN([C@H](C)CO)C(=O)c2cc(NC(=O)NC3CCCCC3)ccc2O[C@@H]1CN(C)S(=O)(=O)c1cn(C)cn1	6.3	0.7
CN1N=C(c2coc3ccccc23)CC1(O)C(F)(F)F (stereo not drawn)	2.4	-3.3
COC(=O)CC(O)(CCCC(C)(C)O)C(=O)O[C@@H]1C(OC)=C[C@]23CCCN2CCc2cc4c(cc2[C@@H]13)OCO4 (stereo partly drawn)	.	10.2*
CCN1CCCC1CNC(=O)c1ccc2c(c1)sc1nc(-c3ccc(C)cc3)cn12 (stereo not drawn)	94.6*	8.3
C/C=C(/C)C(=O)O[C@H]1[C@H](OC(=O)/C(C)=C\C)[C@]2(CO)[C@H](O)C[C@]3(C)C(=CCC4[C@@]5(C)CC[C@H](OC6OC(C(=O)O)C(O)C(OC7OC(C)C(O)C(OC8OC(CO)C(O)C(O)C8O)C7O)C6O)C(C)(C)C5CC[C@]43C)[C@@H]2CC1(C)C (stereo partly drawn)	124.8*	-3.6
